Inconclusive results are not listed. A call without a number means that no potency is given here. Activity calls are given as the source filed them. The call rests on the fitted dose curve; in most records, active means well fitted inhibition curve with a large enough effect; inconclusive means small, poorly fitted or top-dose-only effect; inactive means no such curve, though single readings can be large or run the other way.

The target of this experiment is Retinaldehyde dehydrogenase 3 (Homo sapiens) (UniProt P47895). The experiment can be described thus: qHTS for Inhibitors of the Aldehyde Dehydrogenase Family (ALDH1A3) Primary screen (AID 2061315). The note with it: ALDH inhibition qHTS; series mostly up to 56 µM.
On to `COc1cnc(-c2ccc(Cn3c(CC(C)(C)C(=O)O)c(SC(C)(C)C)c4cc(OC[C@@H]5Cc6ccccc6N5C(C)=O)ccc43)cc2)nc1`, for which the Potency entry is “inactive”.
The result for `O=C(COC(=O)CNC(=O)c1ccccc1)Nc1cc(C(F)(F)F)ccc1Cl` reads “inactive”.
For `O=S(=O)(c1ccc(Br)cc1)N1CCN(S(=O)(=O)c2ccc3c(c2)OCCO3)CC1` the value was “inactive”; for `COc1ccc(-c2ccc3ncnc(NCc4nc(C)cs4)c3c2)cc1OC`, “inactive”.
For `C(=C/c1cccs1)/c1ccncc1` the value was “inactive”; for `Oc1cccc2cc(N3CCCC3)cnc12`, “inactive”; for `COc1ccc(C2=Nn3c(nnc3-c3ccccc3C(F)(F)F)SC2)cc1OC1CCOC1` (stereo not given), “inactive”.
Regarding `COc1cc(O)c(C(CC(=O)N2CCCC(C)(C)C2)c2ccc3c(c2)OCO3)c(OC)c1` (stereo not given), the Potency result is “inactive”.
The result for `CN(c1cccc2cccnc12)S(=O)(=O)c1ccccc1` reads “inactive”; that for `Cc1ccc(C(=O)NC2CCN(C#N)CC2)cc1`, “inactive”.
For `O=S(=O)(NCC1CN(S(=O)(=O)c2ccc3c(c2)OCCO3)C1)c1c(F)cccc1F` the value was “inactive”.
For `CC(=O)c1ccc(N2CCN(S(=O)(=O)c3ccc4c(c3)C(=O)OC4)CC2)cc1`, the Potency entry is “inactive”.
Consider `O=C(Cc1ccc2ccccc2c1)Nc1ccc(S(=O)(=O)Nc2nccs2)cc1`, for which the Potency result is “inactive”.
Turning to `Cc1cccc(S(=O)(=O)Nc2cnccc2C(=O)Nc2nc(-c3ccccc3)cs2)c1`, the Potency entry is “inactive”.
For `Cc1ccc(-c2ccc(=O)n(CC(=O)N(C)C(C)c3ccco3)n2)cc1` (stereo not given) the value was “inactive”.
For `Cc1cc(NC(=O)Nc2nnc(-c3ccncc3)s2)ccc1Cl` the value was “inactive”; for `COc1cccc(C2=Nn3c(nnc3-c3ccccc3OC)SC2)c1`, “inactive”.
For `Cn1nnnc1Sc1ncnc2scc(-c3ccsc3)c12` the value was “inactive”; for `CN(CCc1cnc[nH]1)c1ncnc2ccc(-c3ccc4c(c3)OCO4)cc12`, “inactive”; for `O=c1[nH]ccc2nc(-c3ccc(CN4CCC(c5nc(-c6ccccn6)n[nH]5)CC4)cc3)c(-c3ccccc3)cc12`, “inactive”.
In the case of `COc1ccc(C2=Nn3c(nnc3-c3ccccc3F)SC2)cc1OCC1CC1`, the Potency entry is “inactive”.
For `COc1ccc(C2c3c(nc(Cc4ccccc4)[nH]c3=O)Oc3ccc4ccccc4c32)cc1OC` (stereo not given) the value was “inactive”; for `NC(=O)C1CCN(c2nc(-c3cccc(F)c3)cs2)CC1`, “inactive”.
The result for `Cc1cc(C)nc(NC(=S)N2CCN(c3ncccc3C#N)CC2)c1` reads “inactive”; that for `Cc1ccc(OCCn2c(CCNC(=O)c3ccccc3F)nc3ccccc32)cc1`, “inactive”.
For the compound `Cc1ccc(S(=O)(=O)Nc2ccccc2C(=O)Nc2ccc(-c3ccccc3)nc2)cc1`, the Potency result is “inactive”.
`O=C(c1ccccc1)N(C(=O)c1ccccc1)c1ncnc2c1C(c1ccccc1)c1c(ccc3ccccc13)O2` (stereo not given): the Potency result is “inactive”.
For `O=c1c2ccc([N+](=O)[O-])cc2nc2sc(Nc3ccc4c(c3)CCC4)nn12` the value was “inactive”; for `Cc1cc(C)nc(NC(=S)N2CCN(c3ccccn3)CC2)c1`, “inactive”.
The result for `CC(C)(C)OC(=O)Cc1nnc(C(C(=O)OCc2ccccc2)c2ccccc2)o1` (stereo not given) reads “inactive”.
The result for `Cc1c(C(=O)NCC2CCCO2)[nH]c2c1C(=O)CC(c1ccco1)C2` (stereo not given) reads “inactive”; that for `CC(=O)NC1CCN(c2nc(-c3ccc(Br)cc3)cs2)CC1`, “inactive”; that for `O=C1CCc2cc(S(=O)(=O)Nc3cccc(-c4ccccc4)c3)ccc2N1`, “inactive”.
On to `Brc1ccccc1-c1nc(NCc2ccc(-c3cccnc3)cc2)c2ccccc2n1`, for which the Potency entry is “inactive”.
The result for `Cc1ccc(OCCn2c(CCNC(=O)c3cccc(C)c3)nc3ccccc32)cc1` reads “inactive”.
The result for `COc1cc(-c2nc(Nc3ccc(F)c(F)c3)c3ccccc3n2)c(F)cn1` reads “inactive”.
Turning to `COc1ccc(S(=O)(=O)N2CCN(S(=O)(=O)c3ccc(OC)cc3)CC2)cc1`, the Potency entry was “inactive”.
For `c1nc(NCC2CCCCC2)c2cc(-c3ccc4c(c3)OCO4)ccc2n1` the value was “inactive”; for `COc1ccc(CCc2nc3c(C)c(-c4c(C)noc4C)c(C)cc3n2CCN2CCOCC2)cc1`, “inactive”; for `COc1cccc(C2N=C(Nc3nc4ccccc4o3)NC3=C2C(=O)CCC3)c1` (stereo not given), “inactive”.

Values taken from PubChem BioAssay (NCATS).
